Measurements as given in PubChem BioAssay (NCATS).
Inconclusive results are not listed. Calls follow the shape of the full dose curve.

Each compound was assayed against Atrial natriuretic peptide receptor 1 (Homo sapiens) (UniProt P16066) (assay: Natriuretic polypeptide receptor (hNpr1) antagonism - Pilot CMLD screen (AID 1347052;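 also: HEK293 cells with hNpr1 stimulated by hNppA peptide at 0.1 nM; cGMP level read as GloSensor luciferase luminescence after agonist stimulation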)). Conditions: HEK293 hNpr1 GloSensor cGMP luminescence, ANP-stimulated; series mostly up to 9.22 µM; activity change, negative = inhibition: at the top concentration.
% is scaled to controls: 0 for no effect and ±100 for the full control effect.

Sequence of Atrial natriuretic peptide receptor 1 (Homo sapiens) (P16066 whole entry, looked up): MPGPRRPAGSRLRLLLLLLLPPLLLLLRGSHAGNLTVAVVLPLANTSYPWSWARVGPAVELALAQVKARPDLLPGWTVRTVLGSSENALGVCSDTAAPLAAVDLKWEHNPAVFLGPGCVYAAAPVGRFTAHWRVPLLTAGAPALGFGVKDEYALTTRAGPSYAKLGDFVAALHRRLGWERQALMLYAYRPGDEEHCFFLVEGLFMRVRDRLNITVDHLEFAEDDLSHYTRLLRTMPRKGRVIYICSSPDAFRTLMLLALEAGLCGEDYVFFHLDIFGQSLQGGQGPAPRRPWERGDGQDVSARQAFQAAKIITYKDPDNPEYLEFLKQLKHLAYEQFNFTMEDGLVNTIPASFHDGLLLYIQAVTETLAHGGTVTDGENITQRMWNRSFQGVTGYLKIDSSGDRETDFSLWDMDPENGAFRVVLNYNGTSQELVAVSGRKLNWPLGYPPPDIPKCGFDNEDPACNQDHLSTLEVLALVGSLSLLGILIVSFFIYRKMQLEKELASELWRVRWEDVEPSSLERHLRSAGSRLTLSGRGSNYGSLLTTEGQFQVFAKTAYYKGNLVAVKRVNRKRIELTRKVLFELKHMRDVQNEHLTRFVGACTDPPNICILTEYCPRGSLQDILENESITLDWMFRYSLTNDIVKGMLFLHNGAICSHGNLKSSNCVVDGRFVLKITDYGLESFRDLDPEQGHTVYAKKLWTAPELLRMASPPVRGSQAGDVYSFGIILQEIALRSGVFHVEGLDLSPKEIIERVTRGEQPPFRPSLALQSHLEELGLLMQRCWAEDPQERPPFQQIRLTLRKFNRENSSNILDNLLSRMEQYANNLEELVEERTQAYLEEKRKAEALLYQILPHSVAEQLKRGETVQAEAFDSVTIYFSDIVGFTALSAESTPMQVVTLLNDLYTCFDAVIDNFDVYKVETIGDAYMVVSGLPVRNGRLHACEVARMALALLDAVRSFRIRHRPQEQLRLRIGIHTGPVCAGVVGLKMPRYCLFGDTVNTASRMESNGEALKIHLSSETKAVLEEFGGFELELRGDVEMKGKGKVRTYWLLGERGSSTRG

Activity change, negative = inhibition, inactive:
CCCNC(=O)OC[C@H]1O[C@H](CCON=C2C[C@@H](O)[C@@H](O)[C@@H]3[C@H]4C(=O)N(CC)C(=O)[C@@H]4CC[C@H]23)C=C[C@H]1Oc1ccc(OC)cc1 6.95%
COC(=O)C1=C(C(=O)OC)[C@@H]2N(C)c3ccccc3[C@@]23C[C@@H](CO)N(C(=O)c2ccc(Br)cc2)C3=N1 10.4%
COc1ccc(-c2ccc3c(n2)CCCN3CC(O)CN2CCCc3nc(C)c(C)cc32)cc1 (centres undefined) 9.71%
CCCNC(=O)CC1OC(C2CCCCC2)Cc2ccccc21 (centres undefined) -0.778%
CCN1C(=O)N[C@@H](c2cccc(C(F)(F)F)c2)[C@H](C(C)=O)[C@H]1C 4.03%
CCOC(=O)CN1C(=O)[C@]2(O[C@H](C)CC3=CCCC32)c2c(Br)cccc21 (some centres undefined) 10.2%
COCC=CC1=CC2=CC(=O)C(C)(OC(=O)c3cnc4ccccc4n3)C(=O)C2=CN1C1CC1 (centres undefined) 1.09%
COCCN1C(=O)NC(c2ccc(Br)cc2)C(C(=O)OC)=C1C (centres undefined) -5.93%
COC(=O)C1=C(C(=O)OC)[C@@H]2N(C)c3ccccc3[C@@]23CCC(=O)N(CC(C)C)C3=N1 0.0868%
COc1cc2c(cc1OC)[C@@H]1O[C@](c3ccsc3)(C2)Oc2cc(-c3ccccc3)oc(=O)c21 9.53%
C=CCN1C(=O)[C@]2(OCCC=C[C@@H]2C)c2cc(OC)ccc21 1.23%
CC#CCN1C(=O)NC(c2ccccc2)C(C(=O)OCC)=C1c1ccccc1 (centres undefined) 0.123%
CCN1C(=O)N(C)C(c2ccccc2)C(C(=O)OC)=C1C (centres undefined) 8.3%
CC(=O)OC[C@H]1O[C@H](c2ccc(C(C)=O)cc2)C=C[C@H]1OC(C)=O 9.84%
